This is an account of results in PubChem BioAssay.

Test [1] deals with XIP peptide (Xip251-270) binding. Description: small-molecule binders of XIP peptide, primary screen, biochemical, small-molecule microarray, fluorescence 635/667 nm, 0.1 µg/mL protein (AID 1182). Particulars: fluorescent protein binding, 635 nm, higher = more signal, called active from +8 up or from −8 down.
Another test relates to XIP peptide (Xip251-270). Description: small-molecule binders of XIP peptide, primary screen, biochemical, small-molecule microarray, fluorescence 635/667 nm, 0.5 µg/mL protein (AID 1183). Particulars: small-molecule microarray binding, fluorescence 635 nm; higher = more signal.
Test [2] is described as follows: Plasmodium falciparum growth inhibition, primary screen, strain 3D7, DAPI fluorescence, 100 nL (AID 1184).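 Note: parasites grown inside human red blood cells in medium with human serum.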 Particulars: P. falciparum 3D7 growth, 3 d, higher = more signal.
Test [3] has as its target Homeobox protein Hox-A13 (Mus musculus) (UniProt Q62424). Description: inhibitors of HoxA13-DNA binding, primary screen, biochemical, fluorescence polarization, labeled oligonucleotide (AID 1185). Particulars: 15 min, higher = more signal, called active from +8 up or from −8 down. A general note: Fluorescence polarisation rises when a labelled molecule tumbles more slowly, as on binding a larger partner.

Test [4] in a line: inhibitors of hydroxyurea-induced Chk1 phosphorylation, primary screen, imaging, HeLa, phospho-Chk1 antibody, percent positive cells (AID 1186). Particulars: hydroxyurea-induced phospho-Chk1 immunofluorescence imaging, higher = more signal.
Test [5] can be described thus: inhibitors of hydroxyurea-induced Chk1 phosphorylation, primary screen, imaging, HeLa, phospho-Chk1 nuclear intensity (AID 1187). Particulars: hydroxyurea-induced phospho-Chk1 immunofluorescence imaging, higher = more signal.

Molecules are shown by their SMILES. Activity calls are given as the source filed them. Unless noted, the rule behind the calls is not given here.

Chain of Homeobox protein Hox-A13 (Mus musculus) (Q62424 whole entry, looked up): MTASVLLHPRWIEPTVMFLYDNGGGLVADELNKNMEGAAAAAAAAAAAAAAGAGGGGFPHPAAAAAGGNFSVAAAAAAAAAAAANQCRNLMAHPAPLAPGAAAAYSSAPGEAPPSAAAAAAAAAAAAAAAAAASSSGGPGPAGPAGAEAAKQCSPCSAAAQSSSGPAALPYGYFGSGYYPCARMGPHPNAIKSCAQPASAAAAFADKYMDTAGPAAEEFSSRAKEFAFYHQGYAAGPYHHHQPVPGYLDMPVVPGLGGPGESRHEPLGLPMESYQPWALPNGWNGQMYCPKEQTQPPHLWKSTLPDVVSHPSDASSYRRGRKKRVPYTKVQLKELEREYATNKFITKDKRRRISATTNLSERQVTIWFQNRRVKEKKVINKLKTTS

As to `C=C(CCCC)/C(=C/C[C@H](OC(=O)c1ccncc1)c1ccc(CO)o1)c1cc(C(=O)OC)ccc1OC`, the composite z-score was 0.948 (inactive) in test [1] and 0.71 in the test with XIP peptide (Xip251-270). In addition, the z-score in test [2] is -0.138; in test [3] it was -5.29 (inactive); in test [4], -0.52 (inactive); in test [5], -1.02 (inactive).
For the compound `CC(C)C[C@H]1NC(=O)[C@H](C)NC(=O)[C@@]23C(=O)N[C@@H](Cc4ccccc4)C2[C@H](C)[C@@]2(C)O[C@H]2C3/C=C/C/C=C\CNC1=O` (some centres not stated), the composite z-score in test [1] is 1.2 (inactive); with XIP peptide (Xip251-270), 0.685. The z-score in test [2] was 0.96; in test [3], -6.14 (inactive); in test [4], -0.454 (inactive); in test [5], -0.576 (inactive).
For the compound `COC(=O)[C@@]1(Cc2ccc(F)cc2)[C@H]2c3cc(C(=O)N(C)C)n(CCSCCO)c3C[C@H]2CN1C(=O)c1ccccc1`, the composite z-score is 0.235 (inactive) in test [1] and 0.0692 in the test with XIP peptide (Xip251-270). The z-score in test [2] is -0.404; in test [3] it was -4.76 (inactive); in test [4] it was 0.511 (inactive); in test [5], 0.469 (inactive).
`C=C(COC)/C(=C/C[C@@H](OC(=O)c1ccncc1)c1cccc(OCCO)c1)c1cc(C(=O)OC)ccc1OC`: the composite z-score is 0.658 (inactive) in test [1] and 0.657 in the test on XIP peptide (Xip251-270). Besides, the z-score in test [2] was -2.38; in test [3] it was -4.58 (inactive); in test [4], 0.0182 (inactive); in test [5] it was 0.527 (inactive).
`CC(C)CNC(=O)[C@@]1(C)c2ccccc2C(=O)N(Cc2ccccc2)[C@H]1c1ccc(CO)cc1`: the results for the composite z-score (in test [1]; in the test with XIP peptide (Xip251-270)) were 1.06 (inactive) and -0.951, respectively. The z-score in test [2] is 0.301; in test [3], -2.75 (inactive); in test [4], 0.105 (inactive); in test [5] it was -0.267 (inactive).
As for `C=C(/C(=C/C[C@@H](OC(C)=O)c1ccccc1OCCO)c1cnc2ccccc2c1)C(C)C`, the composite z-score is 0.143 (inactive) in test [1] and 0.339 in the test with XIP peptide (Xip251-270). In addition, the z-score in test [2] is -2.62; in test [3] it was -5.18 (inactive); in test [4] it was 0.642 (inactive); in test [5] it was 0.0715 (inactive).
As for `Cc1ccc(S[C@]2(C(=O)O)CC(=O)N(C3CCCCC3)[C@@H]2c2ccc(CO)cc2)cc1`, the composite z-score was 1.15 (inactive) in test [1] and 0.929 in the test with XIP peptide (Xip251-270). The z-score in test [2] was 0.756; in test [3] it was -3.31 (inactive); in test [4], -0.643 (inactive); in test [5], -0.583 (inactive).
For the compound `COCC(=C=CC[C@@H](O)c1ccccc1OCCO)C[C@@H](O)COCc1ccccc1`, the composite z-score was -0.581 (inactive) in test [1] and 0.262 with XIP peptide (Xip251-270). For the same compound, the z-score in test [2] is -2.84; in test [3], -4.38 (inactive); in test [4], -1.14 (inactive); in test [5], -0.978 (inactive).
With `CN1C(=O)C2C=CC(C(O)c3ccc(F)cc3)N(N3CCCCC3)C2C1=O` (configuration not stated), the results for the composite z-score (in test [1]; in the test on XIP peptide (Xip251-270)) were 0.612 (inactive) and -0.635, respectively. In addition, the z-score in test [2] was -0.0184; in test [3] it was -7.46 (inactive); in test [4], 0.64 (inactive); in test [5], -0.206 (inactive).
With `COCCOC(=O)N1C(=O)[C@@]2(c3cc(C#CCC(C(=O)OC)C(=O)OC)ccc31)[C@H](c1ccc(OCCO)cc1)N1[C@H](c3ccccc3)[C@H](c3ccccc3)OC(=O)[C@H]1[C@@H]2C(N)=O`, the composite z-score in test [1] is 0.335 (inactive); in the test with XIP peptide (Xip251-270) it was 0.803. Moreover, the z-score is -1.96 in test [2], -1.07 (inactive) in test [3], -0.154 (inactive) in test [4] and 0.0321 (inactive) in test [5].
Regarding `C=CC[C@]1(C(=O)N(C)C)N=C(c2ccc(OCCCO)cc2)O[C@H]1c1ccccc1`, the composite z-score in test [1] is 0.39 (inactive); in the test on XIP peptide (Xip251-270) it was 0.643. For the same compound, the z-score in test [2] is -2.08; in test [3], -4.25 (inactive); in test [4], -0.271 (inactive); in test [5] it was 0.109 (inactive).
As to `COc1ccc(CCNC(=O)[C@@H]2c3ccccc3C(=O)N(Cc3ccccc3)[C@H]2c2ccc(CO)cc2)cc1`, the composite z-score is 1.09 (inactive) in test [1] and 0.619 in the test on XIP peptide (Xip251-270). For the same compound, the z-score in test [2] was -1.08; in test [3] it was -3.2 (inactive); in test [4], -0.938 (inactive); in test [5], -1.38 (inactive).
For `COc1ccccc1CN1C(=O)c2ccccc2[C@](Cc2ccccc2I)(C(=O)NCCN2CCOCC2)[C@@H]1c1ccc(CO)cc1`, the composite z-score was -0.0028 (inactive) in test [1] and 0.755 with XIP peptide (Xip251-270). Moreover, the z-score in test [2] is -2.26; in test [3] it was -4.74 (inactive); in test [4], -0.252 (inactive); in test [5], 0.0168 (inactive).
Consider `COCCOC(=O)N1C(=O)[C@@]2(c3cc(C#CCCO)ccc31)[C@H](C(=O)NC[C@H](O)c1ccccc1)[C@H]1C(=O)O[C@H](c3ccccc3)[C@H](c3ccccc3)N1[C@@H]2c1ccccc1OCCO`, for which the composite z-score in test [1] is 0.355 (inactive); in the test on XIP peptide (Xip251-270), 0.564. For the same compound, the z-score was -0.89 in test [2], -2.38 (inactive) in test [3], 0.308 (inactive) in test [4] and 0.431 (inactive) in test [5].
As for `COc1cccc(C[C@H]2C[C@@H](CO[Si](C(C)C)(C(C)C)C(C)C)N3C(=O)[C@]4(C(C)=O)O[C@]23[C@H]2C(=O)N(C)C(=O)[C@H]24)c1`, the composite z-score is 0.0522 (inactive) in test [1] and 0.459 with XIP peptide (Xip251-270). Besides, the z-score in test [2] is -0.281; in test [3], -3.12 (inactive); in test [4], 0.527 (inactive); in test [5] it was 0.139 (inactive).
Turning to `COc1ccc([Si](C)(C)[C@H]2[C@H](CCO)O[C@@]3(C(=O)N(Cc4cccc(N5CCOC5=O)c4)c4ccccc43)[C@@H]2C)cc1`, the composite z-score is 0.154 (inactive) in test [1] and 0.687 in the test on XIP peptide (Xip251-270). The z-score is -2.79 in test [2], -4.21 (inactive) in test [3], -1.12 (inactive) in test [4] and -0.5 (inactive) in test [5].
Take `COc1ccccc1CN1C(=O)c2ccccc2[C@@H](C(=O)NCC(C)C)[C@@H]1c1ccc(CO)cc1`: the composite z-score was 0.25 (inactive) in test [1] and 0.791 in the test with XIP peptide (Xip251-270). In addition, the z-score is -1.24 in test [2], -1.48 (inactive) in test [3], 0.0947 (inactive) in test [4] and 0.525 (inactive) in test [5].
On to `COCCCNC(=O)[C@]1(Cc2ccccc2)N=C(c2ccc(OCCCO)cc2)O[C@@H]1c1ccccc1N=[N+]=[N-]`, for which the values for the composite z-score (in test [1]; in the test with XIP peptide (Xip251-270)) were 0.829 (inactive) and 0.576, respectively. In addition, the z-score in test [2] is -2.7; in test [3] it was -4.42 (inactive); in test [4], -1.82 (inactive); in test [5], -6.65 (inactive).
On to `Cc1ccc(S[C@]2(C(=O)NCC(C)C)CC(=O)N(C3CCCCC3)[C@@H]2c2ccc(CO)cc2I)cc1`, for which the composite z-score is 1.4 (inactive) in test [1] and 0.254 in the test with XIP peptide (Xip251-270). Further, the z-score in test [2] was -1.82; in test [3], -3.86 (inactive); in test [4], 0.263 (inactive); in test [5] it was 0.746 (inactive).
With `CC[C@@H]1[C@@H]2C3C(=O)N(CC)C(=O)C3CC(=O)[C@@H]2[C@H](c2ccc(C)cc2)N1S(=O)(=O)c1ccc(C)cc1` (some centres not stated), the composite z-score is -0.363 (inactive) in test [1] and 0.73 in the test on XIP peptide (Xip251-270). In addition, the z-score was -0.226 in test [2], -3.54 (inactive) in test [3], -1.51 (inactive) in test [4] and -1.33 (inactive) in test [5].
In the case of `COCCOC(=O)N1C(=O)[C@@]2(c3cc(C#Cc4ccc(OC)cc4)ccc31)[C@H](C(N)=O)[C@H]1C(=O)O[C@H](c3ccccc3)[C@H](c3ccccc3)N1[C@@H]2c1ccc(OCCO)cc1`, the composite z-score in test [1] is 0.283 (inactive); with XIP peptide (Xip251-270) it was 0.721. The z-score in test [2] was -2.35; in test [3], -1.11 (inactive); in test [4], 0.0311 (inactive); in test [5], 0.239 (inactive).
Regarding `CC(C)[Si](C#C[Si](C(C)C)(C(C)C)C(C)C)(O[C@H](C)c1cn(Cc2cccc(Cl)c2)nn1)C(C)C`, the composite z-score in test [1] was -0.109 (inactive); with XIP peptide (Xip251-270), -0.0612. Further, the z-score was 0.293 in test [2], 0.702 (inactive) in test [3], 0.0695 (inactive) in test [4] and 0.153 (inactive) in test [5].
Consider `C[N+](C)(C)CCCC[C@@H]1NC(=O)[C@H]2C[C@@H](C(=O)NCCCCCCN)[C@@H](c3cccc(OCCO)c3)N2C1=O`, for which the composite z-score is 1.25 (inactive) in test [1] and 0.527 in the test on XIP peptide (Xip251-270). Moreover, the z-score was -0.997 in test [2], -2.38 (inactive) in test [3], -0.699 (inactive) in test [4] and -0.146 (inactive) in test [5].
Consider `C[C@H]1ON(c2ccccc2)[C@@H](c2ccccc2)[C@@H]1C(=O)N1C(=O)OC[C@@H]1c1ccccc1`, for which the composite z-score in test [1] was -0.222 (inactive); with XIP peptide (Xip251-270) it was 0.195. Further, the z-score in test [2] is -0.968; in test [3], -2.12 (inactive); in test [4], -0.134 (inactive); in test [5], -0.154 (inactive).
As for `CC(=O)NCCCC[C@@H]1NC(=O)[C@@H]2C[C@H](C(=O)NCCCC[N+](C)(C)C)[C@H](c3cccc(OCCO)c3)N2C1=O`, the composite z-score was 0.383 (inactive) in test [1] and 0.446 with XIP peptide (Xip251-270). The z-score in test [2] was -0.102; in test [3] it was -2.25 (inactive); in test [4], -0.349 (inactive); in test [5], -0.317 (inactive).
Take `O=C1NC(=O)C2C1C=CC(C(O)CCc1ccccc1)N2Nc1ccccn1` (configuration not stated): the results for the composite z-score (in test [1]; with XIP peptide (Xip251-270)) were 0.415 (inactive) and 0.932, respectively. In addition, the z-score was 0.581 in test [2], -0.354 (inactive) in test [3], -0.181 (inactive) in test [4] and -0.426 (inactive) in test [5].
Consider `CCOc1cc(C(O)C2C=CC3C(=O)NC(=O)C3N2Nc2ccccn2)ccc1O` (configuration not stated), for which the composite z-score was 0.113 (inactive) in test [1] and 0.0151 in the test with XIP peptide (Xip251-270). The z-score is -0.296 in test [2], -0.998 (inactive) in test [3], 0.861 (inactive) in test [4] and 0.746 (inactive) in test [5].
